About 79,000 compounds went through this panel and 15% of them were active in at least one assay; those are over-represented in the sample as a whole. Rule as the data show it: active = growth inhibition above about 70%; inactive = the rest. *1 amine or outer side, *2 acyl side, *3 side chain or, on linkers, in order; H or OH if unused. Where a SMILES comes first, the peptide text is derived from it. [ ]: non-standard residue; d: D form. X12 = NC(N)=NCC(O)CC(N[*:1])C(=O)[*:2]; Orn = NCCC[CH](N)C(=O)O
Assays:
[1] = NCI Yeast Anticancer Drug Screen. Data for the rad50 strain (AID 155);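 also: 0% = growth of vehicle-only cultures of the same strain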; details: S. cerevisiae rad50 strain growth inhibition; at 50.0 µM; stronger effect = higher value
Summary of the method: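 Yeast carrying a defined DNA repair defect were exposed to test compounds, and growth was compared with vehicle-treated controls to give percent inhibition.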

[2] = NCI Yeast Anticancer Drug Screen. Data for the mec2-1 strain (AID 157); details: S. cerevisiae mec2-1 strain, at 50.0 µM, stronger effect = higher value
Summary of the method: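 Readout is yeast growth inhibition, normalised to vehicle-treated controls, in the mec2-1 strain exposed to compound.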

[3] = NCI Yeast Anticancer Drug Screen. Data for the sgs1 mgt1 strain (AID 161);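 also: 0% = growth of cultures given vehicle only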; details: S. cerevisiae sgs1 mgt1 strain, at 50.0 µM, stronger effect = higher value
Summary of the method: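 Growth of a repair-deficient yeast mutant was monitored after compound treatment and expressed as inhibition relative to vehicle-treated cultures.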

[4] = NCI Yeast Anticancer Drug Screen. Data for the cln2 rad14 strain (AID 165);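 also: 0% = growth equal to vehicle treated cultures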; details: S. cerevisiae cln2 rad14 strain, at 50.0 µM, stronger effect = higher value
Summary of the method: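 Relative to vehicle controls, growth inhibition of compound-treated cln2 rad14 yeast was recorded.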

[5] = NCI Yeast Anticancer Drug Screen. Data for the bub3 strain (AID 167); details: S. cerevisiae bub3 mutant strain, at 50.0 µM, stronger effect = higher value
Summary of the method: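 Compounds were applied to a genetically altered yeast strain carrying a cell-cycle control defect. Growth inhibition was scored against vehicle-treated controls.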

[6] = NCI Yeast Anticancer Drug Screen. Data for the mlh1 rad18 strain (AID 175); details: S. cerevisiae mlh1 rad18 strain growth inhibition; at 50.0 µM; stronger effect = higher value
Summary of the method: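 Test agents were incubated with a yeast strain of defined genotype (DNA damage repair defect). Inhibition of growth was derived by comparison with vehicle-exposed cultures.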

Measured: growth inhibition

OCCSCc1cc2c(cc1Br)OCO2
inactive: [1] -29.5% | [2] -2% | [3] -11.8% | [4] 19.8% | [5] 12.4% | [6] 2.15%

CCCCNC(=O)Oc1c(Cl)cc(Cl)c(Cl)c1[N+](=O)[O-]
inactive: [1] 16.2% | [2] 10.1% | [3] 17.9% | [4] 4.4% | [5] -11.1% | [6] 21.2%

c1ccc2c(c1)C1CC3N=NC1C23 (stereo unspecified)
inactive: [1] 3.3% | [2] -1.35% | [3] -10.5% | [4] -20.1% | [5] 3.8% | [6] -3.95%

O=P(CCCCBr)(NCc1ccccc1)c1ccccc1 (stereo unspecified)
inactive: [1] 5.25% | [2] 7.85% | [3] 15.9% | [4] -19.9% | [5] 14.8% | [6] 13.2%

c1ccc(Nc2nnc(Nc3ccccc3)s2)cc1
inactive: [1] -6.15% | [2] 21.6% | [3] 53% | [4] -21.2% | [5] 3.9% | [6] -21.1%

CC(O)C(NC(=O)C(CCCN)NC(=O)C(CC(O)CN=C(N)N)NC(=O)C(N)CCCN=C(N)N)C(=O)NC(CCCN)C(=O)NC(CC(O)CN=C(N)N)C(=O)NC(Cc1ccc(O)cc1)C(=O)O (stereo unspecified) (tested in a mixture with another compound) (H-R[X12][Orn]T[Orn][X12]Y-OH; configuration not given here)
inactive: [1] 39.6% | [2] -3.3% | [3] 19.5% | [4] 8.45% | [5] 27.9% | [6] 38.1%

Nc1nc2c(nc(OCc3ccccc3)n2C2OC(CO)C(O)C2O)c(=O)[nH]1 (stereo unspecified)
inactive: [1] 23.5% | [2] 10.8% | [3] 2.65% | [4] 8.95% | [5] 0.5% | [6] 16.1%

NS(=O)(=O)c1ccc(NO)cc1
inactive: [1] -16.1% | [2] -7.45% | [3] 6.3% | [4] -15.2% | [5] 6.9% | [6] 9.85%

COc1cc(CNc2ccc3nc4n(c(=O)c3c2)CCCCC4)cc(OC)c1OC
inactive: [1] -9.7% | [2] 13.4% | [3] 7.3% | [4] -19.2% | [5] -15.9% | [6] -21.2%

CC(=O)N1C(OC(C)C)CC(C)N1c1ccccc1 (stereo unspecified)
inactive: [1] -7.45% | [2] -15.8% | [3] -38.4% | [4] 3.35% | [5] -22.8% | [6] -38.3%

[N-]=[N+]=Nc1nn2cnnc2c2[nH]c3ccccc3c12
inactive: [1] 46% | [2] 0.65% | [3] 4.25% | [4] -1.4% | [5] -14.9% | [6] 16.1%

COc1cc(/C=C/C=C2\CC/C(=C\C=C\c3ccc(O)c(OC)c3)C2=O)ccc1O
inactive: [1] 10.2% | [2] 18.4% | [3] 31.4% | [4] 37.7% | [5] 29.5% | [6] -9.1%

O=C(Nc1ccccc1)/C(N=Nc1ccccc1)=N\Nc1ccccc1
inactive: [1] -12.6% | [2] -16.1% | [3] -10.4% | [4] -28.4% | [5] 6.6% | [6] 19.8%

CC1(C(=O)O)CCCN1 (stereo unspecified)
inactive: [1] 9.35% | [2] -7.6% | [3] -20.6% | [4] 15.4% | [5] -0.95% | [6] -9%

Cc1cc(=O)n(C)c2ccc(N)cc12
inactive: [1] -3.85% | [2] 3.75% | [3] -4% | [4] -14.8% | [5] 10.5% | [6] 1.85%

Cc1cc(C)c2cccc-2c(C)c1
inactive: [1] -11.8% | [2] -11.3% | [3] -12.3% | [4] -6.15% | [5] -4.9% | [6] -9.95%

C=CCN1C(=O)/C(=C/c2ccc(OCC(=O)O)cc2)SC1=S
inactive: [1] 5.7% | [2] -11.2% | [3] 0.05% | [4] -46.6% | [5] -1% | [6] -13.8%

COc1ccc(CC2COC(=O)C2Cc2ccc(OC)c(OC)c2)cc1OC (stereo unspecified)
inactive: [1] 6.35% | [2] 5.95% | [3] -17.6% | [4] -11.6% | [5] 8.1% | [6] 12.8%

COc1cccc(-n2cnc3c(SC)ncnc32)c1
inactive: [1] 8.8% | [2] 3.9% | [3] 4.75% | [4] -27.9% | [5] 19.1% | [6] 1.6%

Cn1cnnc1Sc1c([N+](=O)[O-])ncn1C
inactive: [1] -3.3% | [2] -5.25% | [3] -5% | [4] 22.5% | [5] 15.6% | [6] -11.6%

C=CCOC(=O)OCC=C
inactive: [1] 4% | [2] -8.55% | [3] 2% | [4] -3.7% | [5] 23.2% | [6] 3.1%

COC(=O)n1c(CBr)c(Br)c2ccccc21
inactive: [1] 26.3% | [2] -2.15% | [3] -3.65% | [4] -3.8% | [5] 4.9% | [6] 1.5%

Cn1c(-c2ccccc2)c/c(=N\NS(C)(=O)=O)c2cc(S(=O)(=O)O)ccc21
inactive: [1] -7.1% | [2] -27.7% | [3] -0.25% | [4] -3% | [5] 11.2% | [6] 10.2%

Cn1c2ccccc2c(=S)c2cc(NC(=O)CCCCC(=O)Nc3ccc4c(c3)c(=S)c3ccccc3n4C)ccc21
inactive: [1] 32.2% | [2] 22.9% | [3] 22.4% | [4] 23.5% | [5] -4.1% | [6] 23.9%

N#CCC(=O)Nc1ccccc1
inactive: [1] 37% | [2] 15.7% | [3] 5.8% | [4] -11.8% | [5] 6.25% | [6] 26.2%

CNC(=O)Nc1ccc(Cl)cc1C(=O)O
inactive: [1] -26.2% | [2] 2.45% | [3] -15.7% | [4] -72.2% | [5] -13.7% | [6] -7.45%

Cc1ccc(S(=O)(=O)N/N=C2\CCC3(C)C(CCC4C3CCC3(C)C(C(C)CCCC(C)C)CCC43)C2)cc1 (stereo unspecified)
inactive: [1] 42.3% | [2] 17.8% | [3] 35.3% | [4] 27.6% | [5] -4% | [6] 33.9%

CCCCCCCC/C=C\CCCCCCCC(=O)N(C)CC(=O)O
inactive: [1] 43.2% | [2] 38.2% | [3] 39.2% | [4] 21.1% | [5] 30.7% | [6] 29.1%

CC(=O)N(C)N=NCCCl
inactive: [1] 26.2% | [2] 7.2% | [3] 10.2% | [4] -29.1% | [5] 12% | [6] 3.85%

Cn1ccc2c([N+](=O)[O-])cccc2c1=O
inactive: [1] 4.1% | [2] 2% | [3] 2.55% | [4] -45.9% | [5] -25.4% | [6] 4.35%

c1ccc2nc(N3CCCC3)c(N3CCCC3)nc2c1
inactive: [1] -8.75% | [2] -12.6% | [3] -10.7% | [4] -21.4% | [5] 57.8% | [6] -4.85%

O=C(O)CCSC1=NCCN1
inactive: [1] -32.8% | [2] -44% | [3] -26.1% | [4] 16.6% | [5] -42.9% | [6] -10.6%

CC1=CC(C/C(C)=C/COc2ccc3ccc(=O)oc3c2)OC1=O (stereo unspecified)
inactive: [1] 8.15% | [2] -38.9% | [3] 11.7% | [4] 11.3% | [5] -0.8% | [6] 7.75%

Cc1cc(Br)ccc1N
inactive: [1] -3.15% | [2] 1.95% | [3] -9.5% | [4] -36.5% | [5] 19.1% | [6] 9.25%

Cc1ccc[n+]([O-])c1Cl
inactive: [1] 1.55% | [2] 14.2% | [3] -8.55% | [4] -34.2% | [5] 11.2% | [6] 4.2%

O[C@@H]1CC2(Cl)CC1(Cl)C(Cl)=C2Cl (stereo partly specified)
inactive: [1] 19.4% | [2] 5.5% | [3] 11.7% | [4] -2.05% | [5] -4.1% | [6] 18.5%

CN(C)N=Nc1ccc(C(=O)N/N=C/c2ccc([N+](=O)[O-])cc2)cc1
inactive: [1] -0.95% | [2] 40.5% | [3] 4.75% | [4] -5.75% | [5] 23.9% | [6] 17.9%

Cc1cn(C2CC(O)C(CO)O2)c(=O)nc1N1CCCC1 (stereo unspecified)
inactive: [1] -4.2% | [2] -7.4% | [3] -12.9% | [4] -8.55% | [5] -0.4% | [6] 0.55%

O=[N+]([O-])c1ccc(NC2C(O)OC(CO)C(O)C2O)c([N+](=O)[O-])c1 (stereo unspecified)
inactive: [1] 5.1% | [2] -3.2% | [3] 5.55% | [4] -7.15% | [5] 5.8% | [6] -0.95%

C=C(C#N)C1OCC2OC(C)(C)OC21 (stereo unspecified)
inactive: [1] 3.7% | [2] -4% | [3] -0.35% | [4] 12.3% | [5] -4.8% | [6] -25.9%

Fc1cccc(C(Nc2nncs2)Nc2nncs2)c1
inactive: [1] 14.1% | [2] -0.1% | [3] -1.7% | [4] -11.6% | [5] -3.8% | [6] -4.35%

Source: PubChem BioAssay (NCI)
